Hit rate of the full screen: of about 300,000 compounds, about 37,000 (12%) were called active. No stated cut-off is given here; in the data, active means max response mostly above about 13% (no sharp cut-off); inactive means mostly below about 14%. For the sample, actives were picked, then their nearest neighbours and some compounds at random.

The nature of the test: Cycloheximide Counterscreen for Small Molecule Inhibitors of Shiga Toxin. Further: read at 38.3 µM for the half of the compounds with a filed dose; 0% is about no effect. Conditions: cell reporter, cycloheximide protein synthesis inhibition counterscreen; stronger effect = higher value.
`Cc1cccc2cc3c(N)c(C(=O)N4CCCc5ccccc54)sc3nc12`: the max response is -2.83% (inactive).
As for `CCC1CCCCN1C(=S)Nc1ccc(C(C)=O)cc1` (stereo unspecified), the figure is 8.58% (active); as for `CCCNC(=O)c1c(Cl)cnn1-c1ccc(C)cc1`, 39.1% (active); as for `CCC(=O)OCc1c(C(F)(F)F)nn(C)c1Oc1cccc(C(F)(F)F)c1`, -1.08% (inactive).
As for `Cc1ccccc1OCCOc1ccc([N+](=O)[O-])cc1/C=N/n1cnnc1`, the figure is -2.75% (inactive); as for `CN(CC(=O)Nc1ccc(F)cc1)CC(=O)Nc1ccc(Cl)c(S(=O)(=O)N2CCOCC2)c1`, -2.41% (inactive).
With `CC(=O)c1sc(NC(=O)C2=NN(c3ccccc3)C(=O)CC2)nc1C`, the max response is -0.878% (inactive).
As for `C=CCNc1nc(N)c([N+](=O)[O-])c(NC2CCCCC2)n1`, the figure is -4.11% (inactive); as for `Cc1nc(-c2ccccc2)sc1C(=O)/C=C/N(C)C`, 45.3% (active); as for `COc1ccccc1OCc1ccc(C(=O)NC(C)c2ccccc2)o1` (stereo unspecified), -0.796% (inactive).
`COc1cc(CC(=O)NCc2cccs2)cc(OC)c1OC`: the max response was 0.388% (inactive).
The value for `C=CCc1cccc2cc(C(=O)OCC)c(=O)oc12` was -2.44% (inactive).
As for `O=C(CCCO)N/N=C/c1cc(Br)ccc1O`, the figure is -2.8% (inactive).
With `O=C(CNC(=O)c1ccco1)OCC(=O)c1ccccc1`, the max response is 19.9% (inactive).
As for `Cc1nnc2n1N=C(c1ccc3c(c1)NC(=O)CO3)CS2`, the figure is -0.735% (inactive); as for `CCC(=O)N1c2ccc(S(=O)(=O)NCc3ccco3)cc2CC1C` (stereo unspecified), 19.8% (inactive); as for `CCOC(=O)C1CCN(Cc2nnc(-c3cccc(Br)c3)o2)CC1`, -0.93% (inactive).
As for `CC(C)Cc1nc(Nc2ccc(S(=O)(=O)N3CCCC3)cc2)c2nnn(Cc3ccccc3)c2n1`, the figure is -1.7% (inactive); as for `O=S(=O)(NCC1CN(S(=O)(=O)c2ccc3c(c2)OCCO3)C1)c1c(F)cccc1F`, -7.82% (inactive); as for `Clc1ccc(CN2CCCCCC2)cc1Cl`, -3.66% (inactive).
In the case of `CCOC(=O)C1=C(C)OC(N)=C(C#N)C1c1cncc(-c2ccc(F)cc2)c1` (stereo unspecified), the max response was -4.52% (inactive).
As for `C/C(=N\Nc1ccc(S(N)(=O)=O)cc1[N+](=O)[O-])c1cccs1`, the figure is -5.09% (inactive); as for `O=C(NCc1ccc(Cl)c(Cl)c1)c1cccnc1`, -2.41% (inactive).
As for `O=C(N/C(=C/c1ccc(Cl)cc1)C(=O)N1CCCCC1)c1ccco1`, the figure is -0.943% (inactive); as for `CC(C)c1ccc(NC(=O)NC2CCCCC2)cc1`, 44.1% (active).
The value for `COc1ccc(Oc2cn[nH]c2-c2ccc(OC)cc2O)cc1` was 2.15% (inactive); that for `Oc1ccc(/C=N/NC2=NCCCCC2)c(O)c1` was 42% (active); that for `CCc1ccc(C2C(C#N)=C(N)N(N3CCOCC3)C3=C2C(=O)CC(C)(C)C3)s1` (stereo unspecified) was -4.64% (inactive).
With `O=C(Cn1c(-c2cscn2)nc2ccccc21)Nc1ccc(Cl)cc1`, the max response was -2.37% (inactive).
Take `COc1ccc(C/C(N)=N/OC(=O)c2ccco2)cc1OC`: the max response was 22.4% (active).
As for `CCC1CCCCN1C(=O)Nc1cccc(NC(=O)N2CCCCC2CC)c1` (stereo unspecified), the figure is 4.95% (inactive); as for `COc1cc(OC)nc(NC(=O)CCl)n1`, -2.63% (inactive); as for `COC(=O)CSc1nccc(-c2cccs2)n1`, 17% (inactive).
As for `CS(=O)(=O)Nc1cccc(C2=NN(C(=O)c3cccc(F)c3)C(c3cccs3)C2)c1` (stereo unspecified), the figure is -2.01% (inactive); as for `c1ccc(C2CNCc3c2ccc2ccccc32)cc1` (stereo unspecified), -1.66% (inactive); as for `CCOCCOC(=O)C(C)Oc1ccc(Oc2ncc(C(F)(F)F)cc2Cl)cc1` (stereo unspecified), 0.288% (inactive).
As for `O=C(NC(=S)Nc1ccc(S(=O)(=O)Nc2ncccn2)cc1)c1cccc(Br)c1`, the figure is 5.33% (inactive).
For the compound `O=[N+]([O-])C(=c1ccc2c(c1)N1C3=C(CCCC3)CC3CCCCC31N=2)[N+](=O)[O-]` (stereo unspecified), the max response was 6.06% (inactive).
The value for `O=C(NC1CC1)C1=C[C@H](c2c[nH]c3ccccc23)C[C@H](OCc2ccc(CO)cc2)O1` was 16.2% (active); that for `Cc1cc(C)nc(NNC2=CC(=O)CC(C)(C)C2)n1` was 2.37% (inactive).
The value for `CC(C)(C)C(=O)NC1CC2CCCC(C1)N2C(=O)Nc1ccccc1F` (stereo unspecified) was -1.8% (inactive); that for `O=C(NC(=S)NC1CCCCC1)c1ccc(Cl)cc1` was -1.68% (inactive); that for `CCCCOP(=O)(c1ccc(N(C)C)cc1)C(O)c1cc(OC)ccc1OC` (stereo unspecified) was -3.9% (inactive).
As for `COc1ccc2cc1Oc1ccc(cc1)C[C@H]1c3cc(c(OC)cc3CCN1C)Oc1c(O)c(OC)cc3c1[C@H](C2)N(C)CC3`, the figure is -1.4% (inactive); as for `CC(C)CCNC(=O)c1ccc2c(Cl)c3c(nc2c1)CCC3`, 48.4% (active); as for `Cc1ccc(C(=O)N/C(=C/c2cccs2)C(=O)N2CCCCC2)cc1`, 13.7% (inactive).
On to `Cc1cccc(C(=O)NNC(=O)c2cccc([N+](=O)[O-])c2)c1`, for which the max response is 0.787% (inactive).
The value for `CC(=O)NC(=S)NNC(=O)c1ccc(Br)cc1` was 12.5% (inactive).
The value for `CC(=O)c1cccc(-n2nnnc2SCC(=O)NNC(=O)C2CCCCC2)c1` was 0.0917% (inactive); that for `COc1ccc(Cl)cc1C(=O)Nc1ccc(N(C)C(C)=O)cc1` was 34.7% (active).
As for `O=C(Nc1ccccc1)c1cc2ccccc2[nH]1`, the figure is 42.1% (active); as for `O=C(N/N=C/c1ccco1)c1ccc(C(=O)N/N=C/c2ccco2)o1`, 11.6% (inactive); as for `CN(C(=O)c1ccccn1)c1nnc(-c2ccccn2)s1`, 68.8% (active).
In the case of `O=C(Cn1ccc2cc(S(=O)(=O)N3CCCC3)ccc21)NCc1ccccc1`, the max response was 12.1% (inactive).
As for `CCCCCCCCn1c2c(c(=N)c3c1CCC3)CCCC2`, the figure is -1.22% (inactive); as for `Cc1cc(O)c(C(=O)/C=C/c2c(F)c(F)c(F)c(F)c2F)c(=O)o1`, 35.8% (active); as for `CCN1CCC2(CCN(Cc3cn[nH]c3-c3ccc(OC)c(F)c3)C2)C1` (stereo unspecified), -2.52% (inactive).
As for `Cc1ccc(NC(=O)OCCNC(=O)c2ccncc2)cc1`, the max response was 19.8% (active).
As for `C=CCN(C(=O)Cn1ncc2c1-c1cc(C)ccc1OC2)c1ccccc1`, the figure is -3.22% (inactive); as for `Cc1cc(C(=O)Nc2c(C)nn(Cc3ccccc3)c2C)on1`, -4.11% (inactive); as for `COCCCNC(=S)NNC(=O)C(O)(c1ccccc1)c1ccccc1`, -2.66% (inactive).

Source of the values: PubChem BioAssay AID2314 (National Center for Advancing Translational Sciences (NCATS), 2010).
